Experimental findings from PubChem BioAssay are described below.

Each structure is given as a SMILES string. Where “and” joins values, the source holds several entries; their conditions need not be identical. Identical values can stand only once. Inconclusive results are not listed. Some structures have more than one record in an assay (separate samples or runs), and their calls can disagree. Calls of active or inactive are those of the source.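 The calls were made as follows, unless noted: active = mean z-score across replicates of 1.96 or higher in either the MELAS or the Rieske mutant cell line; inactive = the rest.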

Experiment [1] can be described thus: viability loss in pontine glioma line – cell-based, SU-DIPG-XXV, MIPE5.0, CellTiter-Glo, qHTS, dose response (AID 1347065; cut-off not given, nearly all actives have AC50 up to about 26 µM;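 also: cells exposed to compound for 48 hours before ATP readout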). As to conditions: CellTiter-Glo ATP luminescence. (Cellular ATP, detected with luciferase, serves as a proxy for viable cell number.)
Experiment [2] in a line: SU-DIPG-VI glioma cell viability, MIPE4.0 library, CellTiter-Glo luminescence, qHTS (AID 1347066; cut-off not given, nearly all actives have AC50 up to about 30 µM;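 also: cells exposed to compound for 48 hours before readout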). As to conditions: CellTiter-Glo ATP luminescence.
Experiment [3] is described as follows: JHH-DIPG-1 glioma cell viability, MIPE5.0 library, CellTiter-Glo luminescence, qHTS (AID 1347067; cut-off not given, nearly all actives have AC50 up to about 26 µM;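 also: cells exposed to compound for 48 hours before readout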). As to conditions: JHH-DIPG-1 glioma viability, CellTiter-Glo ATP luminescence.
Experiment [4] in a line: SU-DIPG-XXV glioma cell viability, MIPE5.0 library, qHTS (AID 1347068; cut-off not given, nearly all actives have IC50 up to about 30 µM). In general terms: qHTS replaces the single test concentration by a dilution series.
The nature of experiment [5]: phospholipid biosynthesis inhibitors in animal cells, primary screen, cell-based, LOPAC library, screen 4 (AID 1347384; call rule not given here). As to conditions: phospholipid biosynthesis inhibition screen, at 10 µM.
Experiment [6] in a line: survival rescue of mitochondrial mutant cells in low glucose, primary screen, MELAS cybrids, Rieske KO mouse fibroblasts, CellTiter-Glo (AID 1508586).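 Also: z relative to plate mean and SD of compound and empty wells.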
Experiment [7] concerns the target NAD(+) hydrolase SARM1 (Homo sapiens) (UniProt Q6SZW1). Kind of experiment: SARM1 TIR NADase inhibitors, cell lysate, NAD-Glo luminescence (AID 1508614;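 active = compound whose remaining NAD level is above about 45 nM, limit read from the data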;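 also: higher remaining NAD means stronger inhibition of SARM1 NADase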). The conditions noted are these: SAM-TIR HEK293T lysate NADase, at 1 µM, stronger effect = higher value.
In experiment [8] the target is Mitogen-activated protein kinase 7 (Homo sapiens) (UniProt Q13164). Briefly: ERK5 transactivation activators in reporter cells, primary screen, cell-based, HTS (AID 1508626;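 active = luciferase signal above three times the same-plate solvent-only control wells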;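 also: luciferase driven by Gal4-ERK5 fusion binding five Gal4 sites before minimal TATA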). As to conditions: HeLa Gal4-ERK5 transactivation, 18 h, at 5 µM, stronger effect = higher value.
Chain of Mitogen-activated protein kinase 7 (Homo sapiens) (Q13164 whole entry, looked up, the tested form may be a part): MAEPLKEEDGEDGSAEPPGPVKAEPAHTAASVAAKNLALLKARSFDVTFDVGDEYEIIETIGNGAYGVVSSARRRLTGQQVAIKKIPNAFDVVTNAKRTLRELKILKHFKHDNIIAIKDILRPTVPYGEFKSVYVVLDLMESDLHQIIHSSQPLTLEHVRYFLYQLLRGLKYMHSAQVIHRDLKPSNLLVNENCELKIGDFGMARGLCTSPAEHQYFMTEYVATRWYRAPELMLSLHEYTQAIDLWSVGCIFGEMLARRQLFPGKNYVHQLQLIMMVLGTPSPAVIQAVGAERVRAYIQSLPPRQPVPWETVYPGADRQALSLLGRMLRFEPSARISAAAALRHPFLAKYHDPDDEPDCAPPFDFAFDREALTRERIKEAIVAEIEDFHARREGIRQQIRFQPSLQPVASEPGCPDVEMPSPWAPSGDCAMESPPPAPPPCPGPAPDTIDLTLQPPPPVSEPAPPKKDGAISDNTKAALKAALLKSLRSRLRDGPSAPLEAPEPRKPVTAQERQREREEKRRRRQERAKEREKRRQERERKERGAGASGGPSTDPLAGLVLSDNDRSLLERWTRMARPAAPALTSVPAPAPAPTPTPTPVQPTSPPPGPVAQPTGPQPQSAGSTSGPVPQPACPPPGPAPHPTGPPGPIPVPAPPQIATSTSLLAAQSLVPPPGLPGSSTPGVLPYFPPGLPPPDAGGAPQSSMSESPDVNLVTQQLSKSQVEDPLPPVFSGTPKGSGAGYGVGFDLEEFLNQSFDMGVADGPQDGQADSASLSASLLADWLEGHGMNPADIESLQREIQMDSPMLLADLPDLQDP
Experiment [9] can be described thus: viability rescue of complex I mutant cybrids, primary screen, cell-based, galactose medium, ATP luminescence (AID 1645843;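 active = z-score of at least 1.8 in each of two replicates, scored against plate mean and spread of sample wells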;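 also: positive z means more ATP and so rescue of galactose-driven cybrid death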). As to conditions: complex I mutant cybrid cells, 72 h, stronger effect = higher value.
The mark [10] stands for this setting: MELAS cybrid survival, CellTiter-Glo 48 h, stronger effect = higher value.
Where [11] appears, read: Rieske KO mouse fibroblast survival, CellTiter-Glo 72 h.

Chain of NAD(+) hydrolase SARM1 (Homo sapiens) (Q6SZW1 whole entry, looked up, the tested form may be a part): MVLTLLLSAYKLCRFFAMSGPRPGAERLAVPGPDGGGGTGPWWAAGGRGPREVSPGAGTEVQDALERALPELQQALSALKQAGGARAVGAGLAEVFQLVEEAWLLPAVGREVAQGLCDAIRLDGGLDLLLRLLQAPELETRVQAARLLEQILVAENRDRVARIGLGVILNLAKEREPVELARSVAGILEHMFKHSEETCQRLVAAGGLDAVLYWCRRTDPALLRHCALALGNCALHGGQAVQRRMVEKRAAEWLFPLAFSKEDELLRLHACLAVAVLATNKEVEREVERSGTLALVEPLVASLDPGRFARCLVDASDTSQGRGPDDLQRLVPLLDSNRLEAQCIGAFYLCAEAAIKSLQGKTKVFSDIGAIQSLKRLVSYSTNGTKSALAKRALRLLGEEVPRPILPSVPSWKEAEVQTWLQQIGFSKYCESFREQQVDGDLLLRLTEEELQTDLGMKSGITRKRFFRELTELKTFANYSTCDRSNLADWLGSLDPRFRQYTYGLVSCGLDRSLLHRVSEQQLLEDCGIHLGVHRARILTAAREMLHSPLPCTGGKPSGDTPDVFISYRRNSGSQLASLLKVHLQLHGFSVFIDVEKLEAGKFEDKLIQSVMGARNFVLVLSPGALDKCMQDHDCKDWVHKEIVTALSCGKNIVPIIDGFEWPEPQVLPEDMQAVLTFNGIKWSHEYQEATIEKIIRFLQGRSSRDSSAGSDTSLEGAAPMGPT

As to `Oc1ccc(C2CNCCc3c2cc(O)c(O)c3Cl)cc1` (stereo unspecified), the call in experiment [1], in [2], in experiment [3], in experiment [4] and in experiment [5] was inactive. In addition, the z-score is 0.526 (inactive) and 0.283 (inactive) in experiment [6] (setting [10]); -0.363 and -0.533 in experiment [6] (setting [11]). Moreover, in [7], the remaining NAD was 10 nM (inactive).

As for `Cc1ccccc1N1C(=O)c2cc(S(N)(=O)=O)c(Cl)cc2NC1C` (stereo unspecified), the result in experiment [1], in experiment [2], in [3], in experiment [4] and in experiment [5] was inactive. For the same molecule, the z-score in experiment [6] (setting [10]) is -0.2 (inactive) and 0.948 (inactive); in experiment [6] (setting [11]), 0.325 and -0.0446; in experiment [9], -0.04 (inactive). Besides, the remaining NAD in [7] is 10 nM (inactive). The luciferase signal in [8] was 64 AU (inactive).

In the case of `Nc1nnc(-c2cccc(Cl)c2Cl)c(N)n1`, the call in [1], in experiment [2], in [3], in experiment [4] and in experiment [5] was inactive. The z-score in experiment [6] (setting [10]) is 1.04 (inactive) and -0.0755 (inactive) and -0.75 (inactive); in experiment [6] (setting [11]) it was -2.18 and 0.0455 and -0.484; in experiment [9] it was 0.675 (inactive) and 0.31 (inactive) and 0.775 (inactive). Further, in [7], the remaining NAD was 10 nM (inactive). For the same molecule, the luciferase signal in [8] is 44 AU (inactive).

As to `COC(=O)[C@@H]1[C@H]2C[C@H]3c4[nH]c5ccccc5c4CCN3C[C@@H]2CC[C@@H]1O`, the result in experiment [1], in [2], in experiment [3], in [4] and in [5] was inactive. The z-score is 0.194 (inactive) and -0.872 (inactive) in experiment [6] (setting [10]); 0.2 and -0.116 in experiment [6] (setting [11]); 0.525 (inactive) and 0.82 (inactive) in experiment [9]. For the same molecule, the remaining NAD in experiment [7] was 10 nM (inactive). Further, in [8], the luciferase signal was 44 AU (inactive).

As for `CCC1=C(C)CN(C(=O)NCCc2ccc(S(=O)(=O)NC(=O)NC3CCC(C)CC3)cc2)C1=O` (stereo unspecified), the outcome in experiment [1], in experiment [2], in experiment [3] and in experiment [4] was inactive. The z-score in experiment [6] (setting [10]) is -0.439 (inactive) and 0.644 (inactive) and 0.245; in experiment [6] (setting [11]), 0.486 and 0.124 and 2.28; in [9], 2.29 (active) and 6.57 (active) and 1.99 (inactive). Moreover, in [7], the remaining NAD is 10 nM (inactive).
